Compound activity as filed in PubChem.
In the library only some 3.1% were active in any assay of this set; here they are far more common.
Beta cell apopt = inhibitors of cytokine-induced beta cell apoptosis, primary screen, luminescence. INS-1E cytokine-induced death, ATP luminescence, 48 h; percent of positive-control rescue, neutral wells zero. protection from apoptosis, % (test concentration not listed). 0.8% of 300,000 active;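 active = Every replicate reaches about 75%, or at least half do and their mean reaches it too, limit read from the data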;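 also: higher means more ATP so stronger rescue from cytokine killing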
SKKanGAS inh = S. pyogenes SKKanGAS growth inhibitors in kanamycin, primary screen, streptokinase expression inhibitor project, SKKanGAS strain, BacTiter-Glo luminescence. 6 h. 1.3% of 300,000 active. inhibition, % at 7.5 µM;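 active = mean replicate score, as percent of positive control median, at least 50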;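 also: strain carries kanamycin resistance gene driven by streptokinase promoter and grows in 40 µg/ml kanamycin; loss of luminescence reflects streptokinase promoter inhibition or plain growth inhibition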
PP5 primary = PP5 phosphatase inhibitors, primary screen, biochemical, fluorescence. 0.18% of 320,000 active. purified PP5c, OMFP substrate fluorescence. inhibition, % at 6.7 µM. Serine/threonine-protein phosphatase 5 (Homo sapiens), P53041;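 active = inhibition above the campaign's mean inhibition across all tested compounds plus 3 SD, cut at about 9.5% in these data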
Target sequence (P53041 whole entry, looked up): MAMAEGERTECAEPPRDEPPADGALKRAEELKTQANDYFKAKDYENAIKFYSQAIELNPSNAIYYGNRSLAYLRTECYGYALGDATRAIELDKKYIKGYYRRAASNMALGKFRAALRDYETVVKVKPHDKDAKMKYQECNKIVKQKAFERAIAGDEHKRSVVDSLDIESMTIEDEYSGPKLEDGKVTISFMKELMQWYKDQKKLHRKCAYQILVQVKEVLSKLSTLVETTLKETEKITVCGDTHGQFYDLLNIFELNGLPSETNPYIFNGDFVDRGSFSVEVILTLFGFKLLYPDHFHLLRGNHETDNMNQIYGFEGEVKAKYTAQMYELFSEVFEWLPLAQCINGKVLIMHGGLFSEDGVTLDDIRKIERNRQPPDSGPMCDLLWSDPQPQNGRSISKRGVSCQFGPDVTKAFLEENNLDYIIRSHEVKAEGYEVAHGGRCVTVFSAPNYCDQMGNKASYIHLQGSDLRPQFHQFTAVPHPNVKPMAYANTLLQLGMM
CSC inhib = cancer stem cell viability inhibitors, primary screen, luminescence. cancer stem cell-like cells viability. inhibition, % at 7.5 µM. 1.1% of 300,000 active. AID 2717, 2010; in the data active = inhibition above about 75%; tested in HMLE shEcad cells
PP1 counter = PP1-alpha phosphatase inhibitors, primary screen, counter-screen for PP5 inhibitor project, biochemical, fluorescence, OMFP substrate, single point; Serine/threonine-protein phosphatase PP1-alpha catalytic subunit (Homo sapiens), P62136; purified PP1alpha; inhibition, % at 6.7 µM; 0.9% of 320,000 active; AID 2235, 2010;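 active = inhibition above the mean inhibition of all tested compounds plus 3 SD, computed separately for each screening campaign, cut at about 15% in these data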
Numbers stand for hits.

Results for CC[C@H]1OC(=O)[C@H](C)[C@@H](O[C@H]2C[C@@](C)(OC)[C@@H](O)[C@H](C)O2)[C@H](C)[C@@H](O[C@@H]2O[C@H](C)C[C@H](N(C)C)[C@H]2O)[C@](C)(O)C[C@@H](C)C(=O)[C@H](C)[C@@H](O)[C@]1(C)O ?
Beta cell apopt: inactive; SKKanGAS inh: 102; PP5 primary: inactive; CSC inhib: inactive; PP1 counter: inactive

How did CN1CCN(C2=Cc3cc(Cl)ccc3Sc3cc(F)ccc32)CC1 do in these assays?
SKKanGAS inh: 90; PP5 primary: inactive; CSC inhib: 113; PP1 counter: inactive

How did CCOC(=O)C1(CCc2ccccc2)CCN(C(=O)C2CCOCC2)CC1 do in these assays?
Beta cell apopt: inactive; SKKanGAS inh: inactive; PP5 primary: inactive; CSC inhib: inactive; PP1 counter: inactive

How did CCCCn1c(-c2ccc(Cl)c(Cl)c2)nc2cc3[nH]c(=O)c(C(C)C)nc3cc21 do in these assays?
Beta cell apopt: inactive; SKKanGAS inh: inactive; PP5 primary: inactive; CSC inhib: inactive; PP1 counter: 15.8

How did O=C(c1cccc(S(=O)(=O)N2CCc3ccccc3C2)c1)N1CCN(c2ccc(O)cc2)CC1 do in these assays?
Beta cell apopt: inactive; SKKanGAS inh: inactive; PP5 primary: inactive; CSC inhib: 156; PP1 counter: inactive

What do the screens show for `Cc1ccccc1-c1cc2c(nn1)-c1ccccc1C2=O`?
Beta cell apopt: inactive; SKKanGAS inh: inactive; PP5 primary: inactive; CSC inhib: 108; PP1 counter: inactive

How did Cc1ccc(N2C(=O)N(CC(=O)Nc3ccc(C)c(C)c3[N+](=O)[O-])C(=O)C2C)cc1 (stereo not given) do in these assays?
Beta cell apopt: inactive; SKKanGAS inh: inactive; PP5 primary: inactive; CSC inhib: inactive; PP1 counter: inactive

What do the screens show for `COc1ccc(C(=O)c2c(C(F)(F)F)oc3c2C(=O)c2ccccc2C3=O)cc1OC`?
SKKanGAS inh: 100; PP5 primary: inactive; CSC inhib: 102; PP1 counter: inactive

What do the screens show for `CC(=O)Nc1ccc(S(=O)(=O)NC2=C(N3CCN(c4ccc(F)cc4)CC3)C(=O)c3ccccc3C2=O)cc1`?
Beta cell apopt: 85; SKKanGAS inh: inactive; PP5 primary: inactive; CSC inhib: inactive; PP1 counter: inactive

Results for CCCCCOc1ccc(Br)cc1/C(C)=N/NC1=NCCN1 ?
Beta cell apopt: inactive; SKKanGAS inh: inactive; PP5 primary: inactive; CSC inhib: inactive; PP1 counter: 17

Results for Cc1c(CCOC(=O)CC23CC4CC(CC(C)(C4)C2)C3)sc[n+]1CC(=O)c1ccccc1 ?
Beta cell apopt: inactive; SKKanGAS inh: inactive; PP5 primary: inactive; CSC inhib: 100; PP1 counter: inactive

How did Oc1cc(-c2ccc(N3CCCCC3)nc2)cc2cccnc12 do in these assays?
Beta cell apopt: 96.1

What do the screens show for `CCOC(=O)CCC(=O)O[C@H]1[C@H](O[C@@H]2[C@@H](C)[C@H](O[C@H]3C[C@@](C)(OC)[C@@H](O)[C@H](C)O3)[C@@H](C)C(=O)O[C@H](CC)[C@@](C)(O)[C@H](O)[C@@H](C)C(=O)[C@H](C)C[C@@]2(C)O)O[C@H](C)C[C@@H]1N(C)C`?
SKKanGAS inh: 105; PP5 primary: inactive; CSC inhib: inactive; PP1 counter: inactive

How did COc1ccc(C(=O)NCC(=O)N2CCN(c3ccc(F)cc3)CC2)cc1 do in these assays?
Beta cell apopt: inactive; SKKanGAS inh: inactive; PP5 primary: inactive; CSC inhib: inactive; PP1 counter: inactive

What do the screens show for `CCN(CC)CCCN(C(=O)c1ccc(F)cc1)c1nc(-c2ccc(OC)cc2)cs1`?
Beta cell apopt: inactive; SKKanGAS inh: inactive; PP5 primary: inactive; CSC inhib: inactive; PP1 counter: inactive

What do the screens show for `O=Cc1ccc(Oc2cc(-c3ccccc3)nc(-c3ccccc3)n2)cc1`?
Beta cell apopt: inactive; SKKanGAS inh: inactive; PP5 primary: inactive; CSC inhib: 100; PP1 counter: inactive

Results for Cc1nc(-c2ccc([N+](=O)[O-])cc2)nc2[nH]ccc(=O)c12 ?
Beta cell apopt: inactive; SKKanGAS inh: inactive; CSC inhib: inactive

How did CC1(C)C[C@@H]2C[C@@](C)(CN2C(=O)c2cc(COc3cccc(C(F)(F)F)c3)on2)C1 do in these assays?
Beta cell apopt: 104; SKKanGAS inh: inactive; PP5 primary: inactive; CSC inhib: 96; PP1 counter: inactive

What do the screens show for `COc1ccc(OCC(=O)Nc2ccc(N3CCOCC3)c(Cl)c2)cc1`?
Beta cell apopt: inactive; SKKanGAS inh: inactive; PP5 primary: inactive; CSC inhib: inactive; PP1 counter: inactive

How did N#Cc1c(-c2ccc(Cl)cc2)cc(-c2ccccc2)nc1SCC(=O)O do in these assays?
Beta cell apopt: inactive; SKKanGAS inh: inactive; PP5 primary: inactive; CSC inhib: inactive; PP1 counter: inactive

What do the screens show for `O=C(c1ccco1)c1nnn(Cc2ccccc2)c1-c1ccccc1`?
Beta cell apopt: inactive; SKKanGAS inh: inactive; PP5 primary: inactive; CSC inhib: 78; PP1 counter: inactive

What do the screens show for `O=S(=O)(NCc1ccccc1)c1ccc(S(=O)(=O)NCC2CCCO2)cc1` (stereo not given)?
Beta cell apopt: inactive; SKKanGAS inh: inactive; PP5 primary: inactive; CSC inhib: inactive; PP1 counter: inactive

How did C[C@H]1c2cccc(O)c2C(O)=C2C(=O)[C@]3(O)C(O)=C(C(N)=O)C(=O)[C@@H](N(C)C)[C@@H]3[C@@H](O)[C@@H]21 do in these assays?
Beta cell apopt: inactive; SKKanGAS inh: 97; PP5 primary: inactive; CSC inhib: inactive; PP1 counter: inactive

What do the screens show for `CCOC(=O)[C@@H]1[C@H]2COc3ccc(Br)cc3[C@H]2N2C(=O)N(c3ccc(F)cc3)C(=O)[C@@]12C`?
Beta cell apopt: inactive; SKKanGAS inh: inactive; PP5 primary: inactive; CSC inhib: inactive; PP1 counter: inactive

How did Cc1cc(=O)[nH]c(N/N=C/c2ccc(-c3ccc(F)cc3)o2)n1 do in these assays?
Beta cell apopt: inactive; SKKanGAS inh: inactive; PP5 primary: inactive; CSC inhib: 75; PP1 counter: inactive

Results for CCOC(=O)N1CCC(NC(=O)C2CCN(C(=O)c3cc4sccc4n3CC)CC2)CC1 ?
Beta cell apopt: inactive; SKKanGAS inh: inactive; PP5 primary: inactive; CSC inhib: inactive; PP1 counter: inactive

How did S=C(NCCc1ccccc1)N/N=C/c1c(Cl)cccc1Cl do in these assays?
Beta cell apopt: inactive; SKKanGAS inh: inactive; PP5 primary: inactive; CSC inhib: inactive; PP1 counter: inactive

How did CC(C)(C)c1ccc(Oc2ccc(NC(=O)c3ccco3)cn2)cc1 do in these assays?
Beta cell apopt: 75; SKKanGAS inh: inactive; PP5 primary: inactive; CSC inhib: 99; PP1 counter: inactive

What do the screens show for `O=C1/C(=C/c2ccc(O)c([N+](=O)[O-])c2)SC(=S)N1Cc1ccccc1`?
Beta cell apopt: inactive; SKKanGAS inh: inactive; PP5 primary: inactive; PP1 counter: inactive

How did COc1ccc(-c2sc3cc(OC)c(OC)cc3c2C#CC2(O)CCCCC2)cc1 do in these assays?
Beta cell apopt: inactive; PP5 primary: inactive; CSC inhib: 125; PP1 counter: inactive

What do the screens show for `CCOc1ccc(-n2c(SCC(=O)Nc3ccc(Br)cc3)nc3n[nH]c(C)c3c2=N)cc1`?
Beta cell apopt: inactive; SKKanGAS inh: inactive; PP5 primary: inactive; PP1 counter: 17

Results for CCOc1ccc(NC(=O)c2sc3nc4n(c(=O)c3c2C)CCC4)cc1 ?
Beta cell apopt: inactive; SKKanGAS inh: inactive; PP5 primary: inactive; CSC inhib: inactive; PP1 counter: inactive

What do the screens show for `Cc1c(N2C(=O)/C(=C\c3ccccc3O)SC2=S)c(=O)n(-c2ccccc2)n1C`?
Beta cell apopt: inactive; SKKanGAS inh: inactive; PP5 primary: inactive; CSC inhib: inactive; PP1 counter: inactive

Results for COC(=O)c1ccc(NC(=O)c2nc(S(=O)(=O)Cc3cccc(C)c3)ncc2Cl)cc1 ?
Beta cell apopt: 75; SKKanGAS inh: 104; PP5 primary: inactive; CSC inhib: 110; PP1 counter: inactive
